This is a sample that favours compounds with a hit; in the whole collection about 11% have one here.
HCV inh: qHTS Assay for Inhibitors of Hepatitis C Virus (HCV); Potency, µM (highest dose often 41.8 µM), actives largely listed as inhibitors; 3.4% of 340,000 active; Huh7.5.1 HCVcc-Cre infection, luciferase reporter, 44 h; AID 651820, 2012
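Infectious HCVcc-Cre (~0.5 moi) was added to cells just after compound, with cells seeded 4 h earlier at 1,000 per well. Luciferase activity after 44 h culture reported infection; substrate was incubated 15 min at room temperature before reading.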
AMA1 RON2 block: qHTS for Inhibitors of AMA1-RON; Towards Development of Antimalarial Drug Lead: Primary Screen | AID 720542, 2013 | 0.2% of 360,000 active | AlphaScreen AMA1-biotinylated RON2 peptide binding | Plasmodium falciparum AMA1 (3D7) - RON2 peptide interaction | Potency, µM (doses to about 58.2 µM), most hits filed as inhibitors; further: nearly all actives have a fitted effect of over 45% in size
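AMA1 (3D7) with his tag at 25 nM final met compounds first, then biotinylated RON2 peptide at 25 nM; detection used donor plus acceptor beads, 10 µg/mL apiece, read by AlphaScreen after 30 min at room temperature.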
Pf growth 96h: Primary qHTS for delayed death inhibitors of the malarial parasite plastid, 96 hour incubation; P. falciparum luciferase reporter growth, 96 h; Potency, µM (titrated, usually from 28.7 µM), actives largely listed as inhibitors; 6.9% of 320,000 active
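Two parasite generations (96 h, 37 C, 5% CO2) of compound exposure in infected erythrocytes (0.05% parasitemia, 2% hematocrit). Luciferase-reporter P. falciparum; decreased luminescence indicates inhibited growth, aimed at apicoplast-acting delayed death.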
Pf growth 48h: Primary qHTS for delayed death inhibitors of the malarial parasite plastid, 48 hour incubation. P. falciparum luciferase growth in erythrocytes, 48 h. Potency, µM (top dose mostly 28.7 µM), most hits filed as inhibitors. 5.9% of 310,000 active. AID 504832, 2011
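Compounds are pin-transferred into medium, infected erythrocytes (2% hematocrit, 0.1% parasitemia final) are added, and plates sit one parasite generation at 37 C in 5% CO2. Detection reagent is then added and luminescence measured.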
Large screens that a line does not name were inactive; ! = not confirmed by another sample. The call rests on the fitted dose curve; in most records, active means well fitted curve in the direction sought with a large enough effect; inconclusive means small, poorly fitted or top-dose-only effect, or another doubt; inactive means no such curve, though single readings can be large; an effect the other way counts as inactive or inconclusive.

COc1ccc(/C=C2\SC(=S)N(CC(=O)NC3C=CS(=O)(=O)C3)C2=O)cc1 (stereo not given)	none
COc1ccc(NC(=O)NCc2ccccc2F)cc1OC	Pf growth 96h 10µM
OC[C@H](S)CS	Pf growth 96h 0.6µM, Pf growth 48h 1.5µM (no result: HCV inh, AMA1 RON2 block)
COc1ccc(C(CNC(=O)COc2cccc(C)c2)N2CCCC2)cc1 (stereo not given)	Pf growth 96h 13µM, Pf growth 48h inconclusive
COc1ccccc1NCC(O)Cn1c2ccccc2c2ccccc21 (stereo not given)	HCV inh inconclusive, Pf growth 48h inconclusive (no result: Pf growth 96h)
COCC1CCN(C(=O)C2CCN(c3nc(-c4ccccc4)nc4c3CCC4)CC2)C1 (stereo not given)	HCV inh inconclusive, Pf growth 96h inconclusive, Pf growth 48h 7.4µM
COC(=O)c1cc(C)sc1NC(=O)CCCC(=O)O	Pf growth 96h 9.28µM
CC(=O)N1c2ccc(S(=O)(=O)N3CCCCC3)cc2CC1C(=O)Nc1ccc(F)cc1C (stereo not given)	none
Cc1c(OCC(=O)N2CCC(C(N)=O)CC2)ccc2c3c(c(=O)oc12)CCC3	Pf growth 96h inconclusive
NC(=O)c1ccc(N2CCN(S(=O)(=O)c3cccs3)CC2)c([N+](=O)[O-])c1	HCV inh 2.2µM (no result: Pf growth 96h, Pf growth 48h)
O=C(Nc1ccon1)c1cccc(S(=O)(=O)N2CCCCC2)c1	Pf growth 96h inconclusive
CCOc1ccccc1OCCCC(=O)Nc1ccc(Cl)c(S(=O)(=O)N2CCOCC2)c1	HCV inh 7.9µM, Pf growth 96h 7.4µM, Pf growth 48h 9.3µM
COc1ccccc1S(=O)(=O)N(C)C[C@@H]1OCc2cnnn2CCCC(=O)N([C@H](C)CO)C[C@H]1C	none (no result: HCV inh, Pf growth 96h, Pf growth 48h)
CCN(CC)S(=O)(=O)c1ccc(NC(=O)C(C)N(c2ccc(OC)cc2)S(C)(=O)=O)cc1 (stereo not given)	HCV inh 10µM (no result: Pf growth 96h)
CC(C)C[C@H]1CNC(=S)N1CC1CCCN1C[C@H](Cc1ccc(O)cc1)N1C[C@H](Cc2ccccc2)N(CC2CCCCC2)C1=S (stereo not given in full)	HCV inh 11µM (no result: Pf growth 96h, Pf growth 48h)
C[C@]12CCC(=O)CC1=CCC1C3CC=C(C#N)[C@@]3(C)CC[C@@]12O (stereo not given in full)	none
COCCn1c(=S)[nH]c2cc(C(=O)NCCc3ccccc3)ccc2c1=O	HCV inh inconclusive
CC(CN1CCN(C)CC1)OC(=O)c1ccc(Cl)cc1 (stereo not given)	HCV inh inconclusive, Pf growth 96h inconclusive
COc1ccc(/C=N/N(CCC(=O)NC(C)(C)C)C2=NS(=O)(=O)c3ccccc32)cc1	Pf growth 48h 6.6µM
COc1ccc(NC(=O)c2c(NC(=O)CCC(=O)O)sc3c2CCCCC3)cc1	none
CC(C)OC(=O)C1C(=O)CC(C)(O)C(C(=O)OC(C)C)C1c1cccc([N+](=O)[O-])c1 (stereo not given)	Pf growth 96h inconclusive, Pf growth 48h inconclusive
COc1ccc(NC(=O)c2cccc(-n3c(C)ccc3C)c2)c(OC)c1	HCV inh inconclusive, Pf growth 96h inconclusive, Pf growth 48h inconclusive
CCOc1ccc(/C=N/NC(=O)c2cc3c(OC)cccc3[nH]2)cc1	Pf growth 96h inconclusive, Pf growth 48h inconclusive
CCC(C)NS(=O)(=O)c1ccc(S(=O)(=O)Nc2cc3c(cc2C(C)=O)OCO3)cc1 (stereo not given)	HCV inh 14µM, Pf growth 96h 9.3µM
CCOc1ccc(C(=O)OC(C)CN2CCN(C)CC2)cc1 (stereo not given)	HCV inh 1.8µM (no result: Pf growth 48h)
NC(=S)N/N=C/c1ccc2cccc(OCc3ccccc3)c2n1	HCV inh 11µM, Pf growth 96h inconclusive, Pf growth 48h 15µM
COc1ccc(-c2nc3ccccc3nc2-c2ccc(OC)c(OC)c2)cc1OC	Pf growth 48h inconclusive
COc1cccc(CN(C(=O)c2cccs2)C2CCS(=O)(=O)C2)c1 (stereo not given)	none
CC(=O)N=c1c(C#N)cc2c(=O)n3ccccc3nc2n1Cc1ccccc1	HCV inh inconclusive, Pf growth 96h 8.3µM, Pf growth 48h inconclusive
CC(C)C(C(=O)Nc1ccncc1)c1ccc(Cl)cc1 (stereo not given)	HCV inh inconclusive, Pf growth 96h 1.5µM, Pf growth 48h 3.3µM
Cc1ccc(Cc2c(C)c(C#N)c3[nH]c4ccccc4n3c2=O)cc1	HCV inh 11µM, Pf growth 96h inconclusive, Pf growth 48h inconclusive
COc1ccc2nc(NC(=O)c3cccc(-c4cc5ccccc5oc4=O)c3)sc2c1	HCV inh 11µM, Pf growth 96h 4.7µM, Pf growth 48h inconclusive
COCCn1c(SCC(=O)NC2CCCCC2)nnc1-c1ccncc1	Pf growth 96h inconclusive
Cc1cc(C)c(C(=O)N2CCC(N3CCC(C(=O)NC(C)C)CC3)CC2)o1	Pf growth 96h 11.7µM, Pf growth 48h inconclusive
CC(C)Cc1nc(N2CCCCC2)c(C#N)c2c1CCC2	Pf growth 96h 10.4µM
Cc1onc(-c2ccccc2Cl)c1C(=O)NC(=S)Nc1ccc(C(C)(C)C)cc1	Pf growth 96h 6.6µM, Pf growth 48h inconclusive
COc1ccc(CNC(=O)COC(=O)c2cc3ccccc3o2)cc1	none
CCCCN1CC(=O)N2[C@H]3c4ccccc4OC[C@@H]3[C@H](c3ccccc3)[C@]2(C)C1=O	HCV inh inconclusive, Pf growth 96h 5.9µM, Pf growth 48h inconclusive
NC(=O)c1cc([N+](=O)[O-])ccc1N1CCN(Cc2ccccc2)CC1	none
Cc1nnc(SCC(=O)NC(=O)Nc2ccc3c(c2)OCCO3)s1	none
CCOc1nc(Nc2ccc(OC)c(Cl)c2)nc(N2CCN(c3ccc(OC)cc3)CC2)n1	HCV inh 10µM, AMA1 RON2 block inconclusive, Pf growth 96h inconclusive (no result: Pf growth 48h)
CC(=O)N1CCN(c2nc(CC(C)C)c3c(c2C#N)CCC3)CC1	HCV inh inconclusive, Pf growth 96h inconclusive, Pf growth 48h inconclusive
CCCC12CN3CC(CCC)(CN(C1)C3c1ccccn1)C2=O (stereo not given)	Pf growth 48h 9.3µM (no result: Pf growth 96h)
CCn1c(SCC(=O)Nc2nc(-c3ccccc3)cs2)nnc1-c1ccccc1O	HCV inh 11µM, Pf growth 48h inconclusive (no result: Pf growth 96h)
CN1CCN(c2ccc([N+](=O)[O-])c(Sc3ccccn3)c2)CC1	HCV inh inconclusive, Pf growth 96h 0.294µM, Pf growth 48h inconclusive
CN(C)c1ccc(CN(C(=O)C2COc3ccccc3O2)C2CCS(=O)(=O)C2)cc1 (stereo not given)	Pf growth 96h 5.22µM, Pf growth 48h inconclusive (no result: HCV inh)
CN1CCCC(OC(=O)c2ccc(S(=O)(=O)N(C)C)cc2)C1 (stereo not given)	none
CCCOc1ccc2c(c1)C(=NN=C(N)N)c1cc(OCCC)ccc1-2	HCV inh 11.2µM, Pf growth 48h 0.657µM

Assay outcomes (PubChem)
